CYP2C9 inh – inhibitors of human CYP2C9; P11712; CYP2C9 Supersomes, luciferin-H conversion, luminescence; inhibition, % at 5 µM; hit rate 20% among 96,000; AID 777;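 active = blocking of liver enzyme CYP2C9 beyond about 50% at 5 µM, limit read from the data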
CYP2C9 act – CYP2C9 (human) activation | recombinant CYP2C9, luciferin-H conversion, luminescence; active compounds read high; factor 1 = untreated enzyme, 0 = blocked | activation factor at 5 µM | hit rate 1.4% among 96,000 | P11712;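 active = activation factor of 2 or more for CYP2C9 at a 5 µM dose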
CYP2C19 inh – blocks human cytochrome P450 2C19. P33261. CYP2C19 Supersomes, luciferin-H EGE luminescence, 30 min. inhibition, % at 5 µM. hit rate 21% among 96,000;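 active = CYP2C19 inhibition above a set limit at 5 µM in the primary screen, cut at about 50% in these data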
sEH inh – inhibitors of human soluble epoxide hydrolase; hit rate 0.34% among 91,000; P34913; recombinant human sEH enzymatic activity assay; inhibition, % at 2 µM; AID 707; in the data active = inhibition above about 80%
Target sequence (P34913 whole entry, looked up): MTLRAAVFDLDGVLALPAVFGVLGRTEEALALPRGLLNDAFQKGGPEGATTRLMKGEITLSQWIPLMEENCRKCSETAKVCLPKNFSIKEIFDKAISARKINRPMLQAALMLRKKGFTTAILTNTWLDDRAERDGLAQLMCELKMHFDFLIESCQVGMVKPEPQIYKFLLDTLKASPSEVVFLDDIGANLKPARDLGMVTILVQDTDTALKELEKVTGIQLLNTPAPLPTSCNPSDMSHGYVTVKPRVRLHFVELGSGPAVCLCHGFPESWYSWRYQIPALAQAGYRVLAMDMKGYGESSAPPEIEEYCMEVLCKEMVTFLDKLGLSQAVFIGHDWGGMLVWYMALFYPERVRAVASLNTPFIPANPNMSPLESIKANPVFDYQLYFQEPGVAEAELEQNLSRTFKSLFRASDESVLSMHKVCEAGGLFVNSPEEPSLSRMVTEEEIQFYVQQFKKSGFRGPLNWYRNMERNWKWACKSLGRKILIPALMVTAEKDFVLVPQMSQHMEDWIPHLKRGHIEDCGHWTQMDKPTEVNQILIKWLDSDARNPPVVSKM
sEH activator – activators of human soluble epoxide hydrolase | activation, % at 2 µM | hit rate 0.04% among 91,000 | P34913 | purified human sEH enzymatic activity, activator screen; in the data active = activation above about 37%
CYP2C19 act – increases human CYP2C19 enzyme activity. recombinant CYP2C19, luciferin-H EGE luminescence; active compounds read high; 0 = fully inhibited enzyme, 1 = untreated enzyme. activation factor at 5 µM. P33261. 96,000 tested, under 10 active. AID 1025;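 active = activation factor of at least 2 at 5 µM in the primary screen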
Numbers stand for hits; – = inactive; · = not tested or not shown. This is a sample that favours compounds with a hit; in the whole collection about 27% have one here.

SMILES | CYP2C9 inh | CYP2C9 act | CYP2C19 inh | sEH inh | sEH activator | CYP2C19 act
CSCCC(NC(=O)c1occc1C)C(=O)O (stereo unspecified) | – | – | – | – | – | –
Cn1nnnc1SCc1nnc(-c2ccc(Cl)cc2)o1 | – | – | 77.6 | · | · | –
CCOC(=O)c1ccc(-n2ncc(C(=O)OCC)c2N)cc1 | – | – | – | – | – | –
Nc1nc2c3ccccc3nc(Cc3ccccc3)n2n1 | – | – | 55 | – | – | –
CCOc1ccc(C(=O)CCC(=O)O)cc1 | – | – | – | – | – | –
Cc1nnc2sc(-c3ccc(-c4ccc(Cl)c(C(F)(F)F)c4)o3)nn12 | – | – | – | · | · | –
COC(=O)c1ccc(C(=O)OC)c(NC(=O)c2cnc3n(c2=O)CCS3)c1 | · | · | · | – | – | ·
Cc1ccc(-c2nc3ccccc3o2)cc1NC(=O)Cc1cccs1 | – | – | – | – | – | –
CCOC(=O)c1cc2sccc2n1CC(=O)N1CCCC1 | – | – | – | – | – | –
COc1ccc(C(=O)N2CCC(C(=O)Nc3ccc4c(c3)OCCO4)CC2)cc1 | – | – | – | – | – | –
COc1cc(N2CCOCC2)ncn1 | – | – | – | – | – | –
COc1ccccc1N1CCN(C(=O)c2ccc(S(=O)(=O)N3CCCC3)cc2)CC1 | – | – | – | – | – | –
CCOC(=O)/C(C(C)=O)=C1/OC(=O)c2ccccc21 | – | – | – | – | – | –
C=CCNC(=S)NNC(=O)COc1cccc(Cl)c1 | – | – | 60 | – | – | –
O=C(Cn1cc([N+](=O)[O-])cn1)Nc1nc2ccccc2s1 | – | – | – | – | – | –
CCc1cc[n+](-c2nc3ccccc3nc2C(=C=[N-])C#N)cc1 | – | – | – | · | · | –
CN1CCCC(OC(=O)CCCC(=O)OC2CCCN(C)C2)C1 (stereo unspecified) | – | – | – | – | – | –
CC(c1ccccc1)N1CC(C(=O)NC2CCCC2)CC1=O (stereo unspecified) | – | – | – | – | – | –
CCOc1cc(S(=O)(=O)n2cc(-c3ccc(F)cc3)c(N)n2)cc(OCC)c1OCC | 75.0 | – | – | – | – | –
Cn1c(=O)c2cc(S(=O)(=O)N3CCOCC3)ccc2n(C)c1=O | – | – | – | – | – | –
COc1cc(CNCc2cccs2)ccc1OCc1ccccc1 | – | – | 66.6 | – | – | –
O=C(CN1CCCCCC1)Nc1ccccc1F | – | – | 63.1 | – | – | –
Cc1ccc(NC(=O)c2cc(N3CCOCC3)nc3ccccc23)cc1 | – | – | – | – | – | –
COc1ccc(N2CCN(C(=O)CCN3C(=O)c4ccccc4S3(=O)=O)CC2)cc1 | – | – | – | · | · | –
COc1cccc2cc(C(=O)n3ccc(C)n3)c(=O)oc12 | – | – | – | – | – | –
SMILES | CYP2C9 inh | CYP2C9 act | CYP2C19 inh | sEH inh | sEH activator | CYP2C19 act
Cc1ccc(C)c(S(=O)(=O)NCc2ccc(C(=O)NCc3ccccn3)cc2)c1 | 88.7 | – | 88.6 | – | – | –
CC(C)c1nc2sc3c(c2c(=O)o1)CCCC3 | 66 | – | 51 | – | – | –
COCCCNC(=O)CCn1c(=O)c2ccccc2n(CC(=O)Nc2ccc(C)cc2C)c1=O | 66.8 | – | 78.0 | – | – | –
Cc1nnc(SCCn2c(N(C)Cc3ccccc3)nc3c2c(=O)n(C)c(=O)n3C)s1 | · | · | · | – | – | ·
COc1cc(C(=O)OCC(=O)NCc2ccccc2)cc(NC(=O)c2ccco2)c1OC | – | – | – | – | – | –
COC(=O)COc1ccc(S(=O)(=O)NCCC2=CCCCC2)cc1C | – | – | 99 | · | · | –
O=S(Cc1cc(Oc2ccccc2)nc(-c2ccccc2)n1)c1ccccc1 (stereo unspecified) | 78 | – | 84 | – | – | –
Cc1ccc(-c2nnc(N(C)C(=O)c3ccccn3)s2)cn1 | – | – | – | – | – | –
COc1ccc(Sc2cc(C(F)(F)F)nc(-c3ccccn3)n2)cc1 | 66 | – | – | – | – | –
O=C(O)c1ccc(N2CCCCC2)cc1 | – | – | – | · | · | –
COc1ccccc1C(=O)N1CCN(CCc2ccccc2)CC1 | – | – | 61 | – | – | –
CCOC(=O)c1[nH]c(CSc2nnnn2-c2ccccc2C)c(C(=O)OCC)c1C | 54.0 | – | – | · | · | –
COc1ccc(C2c3cc(OC)c(OC)cc3CCN2C2CC(=O)N(c3ccccc3)C2=O)cc1OC (stereo unspecified) | – | – | – | – | – | –
CCOC(=O)c1ccc(NC(=O)Oc2ccccc2)cc1 | – | – | – | · | · | –
CCCc1n[nH]c2c1/C(=N\O)CCC2 | – | – | – | – | – | –
CCOC(=O)c1sc(N)c(C(=O)OCC)c1COC(=O)C1CC(=O)N(Cc2ccco2)C1 (stereo unspecified) | 98.2 | – | 91.1 | – | – | –
CN1CCN(C(=O)CN(Cc2ccccc2)S(C)(=O)=O)CC1 | – | – | – | – | – | –
CCOC(=O)c1ccc(S(=O)(=O)N2CCN(CC3CC=CCC3)CC2)cc1 (stereo unspecified) | – | – | – | – | – | –
Cc1cccnc1Nc1nc(-c2ccc(O)cc2)cs1 | 63.1 | – | 88.1 | – | – | –
Cc1ccc(C)c(S(=O)(=O)NCCOc2nc(NC(C)C)nc(NC(C)C)n2)c1 | 59 | – | 78 | – | – | –
Cc1cc(Cl)ccc1OCCCC(=O)Nc1cccnc1 | – | – | 50.1 | – | – | –
CCn1c(-c2cc(-c3cc(OC)ccc3OC)nc3ccccc23)n[nH]c1=S | 97 | – | 88 | – | – | –
CC(C)NC(=O)c1ccccc1NC(=O)C1COc2ccccc2O1 (stereo unspecified) | · | · | · | – | – | ·
CC(=O)c1c(C)[nH]c(C(=O)NC2=NCCS2)c1C | 64 | – | – | – | – | –
CCOC(=O)n1c(=O)n(Cc2ccc(Cl)cc2Cl)c2ccccc21 | – | – | 63 | – | – | –
SMILES | CYP2C9 inh | CYP2C9 act | CYP2C19 inh | sEH inh | sEH activator | CYP2C19 act
COc1cccc(NC(=O)c2cc(-c3cccnc3)nc3c(Cl)cccc23)c1 | 77 | – | – | – | – | –
Cc1c(C(=O)NCCN2CCOCC2)oc2ccccc12 | – | – | 54.4 | – | – | –
O=C(CCC1CCCCC1)Nc1ccc(S(=O)(=O)Nc2nccs2)cc1 | 63 | – | – | – | – | –
O=C(NCC1CCCO1)c1ccc(CS(=O)(=O)c2ccc(Cl)cc2)o1 (stereo unspecified) | – | – | – | – | – | –
O=C(O)C1CC=CCC1C(=O)N1CCc2ccccc21 (stereo unspecified) | · | · | · | – | – | ·
CC(C)(C)OC(=O)N1CC(O)CC1C(=O)OCC(=O)c1ccc(Cl)cc1 (stereo unspecified) | – | – | 55 | · | · | –
CN(C)c1cc(-c2ccccc2)nc(N)n1 | – | – | – | – | – | –
CCOc1ccc(NC(=O)c2cccc3c2C(=O)N(CCOC)C3)cc1 | 72.1 | – | – | – | – | –
CC(C)C(NS(=O)(=O)c1cccc2nsnc12)C(=O)NCc1ccc2c(c1)OCO2 (stereo unspecified) | 59 | – | – | – | – | –
Cc1ccc(C2=NC(C)(C)NC2=O)cc1 | – | – | 83.6 | – | – | –
CCOC(=O)c1ccc(NC(=O)CSc2nc3c(c(=O)n2C)SC(C)C3)cc1 (stereo unspecified) | 51 | – | – | · | · | –

Bioassay records as filed in PubChem.
